IP6K1 inhibitor = inhibitors of human IP6K1 | Q92551 | IP6K1 kinase, ADP-Glo luminescence, 2 h; stronger effect = lower value | activity change, % (series mostly up to about 58 µM) | hit rate 0.81% among 140,000 | AID 1645851; in the data active means activity change below about -25%; further: on the % scale 0 is the no-effect control and ±100 the full control effect
Target sequence (Q92551 whole entry, looked up): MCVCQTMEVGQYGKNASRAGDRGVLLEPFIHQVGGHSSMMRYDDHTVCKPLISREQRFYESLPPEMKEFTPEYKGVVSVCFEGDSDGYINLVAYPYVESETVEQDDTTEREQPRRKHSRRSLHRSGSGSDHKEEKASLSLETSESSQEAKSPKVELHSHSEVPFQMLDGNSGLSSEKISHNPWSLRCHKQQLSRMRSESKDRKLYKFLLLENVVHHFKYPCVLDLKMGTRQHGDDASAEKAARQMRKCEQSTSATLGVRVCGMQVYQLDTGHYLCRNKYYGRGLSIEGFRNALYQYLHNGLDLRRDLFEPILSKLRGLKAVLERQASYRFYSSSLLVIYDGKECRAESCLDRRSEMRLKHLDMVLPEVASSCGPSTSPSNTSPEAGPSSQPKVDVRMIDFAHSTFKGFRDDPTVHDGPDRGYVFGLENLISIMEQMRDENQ
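ADP-Glo luminescence measures ADP made by human IP6K1 during a 2 h RT reaction with ATP/IP6 (mix at 1.3 mM/130 uM); top library doses 57.5 and 19.1 uM final.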
KDM5B inh = KDM5B demethylase inhibition; Q9UGL1; KDM5B demethylase, FDH-coupled NADH fluorescence (FDH is formaldehyde dehydrogenase); Potency, µM (series often up to 57.7 µM), usual class: inhibitors; hit rate 2.6% among 220,000; further: potency means the concentration at half of the fitted maximal effect; 0% is about no effect; nearly all actives have a fitted effect of over 70% in size
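Inhibition is measured as reduced NADH fluorescence generation from FDH coupling to formaldehyde release. Truncated KDM5BΔAP at 200 nM final acts on H3K4me3 peptide (12.5 µM in substrate mix) in pH 7.5 HEPES buffer with Tween-20, 30 min, room temperature.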
SNCA expr inhib = SNCA gene expression inhibition; HEK-293 SNCA-luciferase knock-in, luminescence, 24 h; Potency, µM (titrated, usually from 57.2 µM), for the others: top-dose activity change, negative = inhibition, actives largely listed as inhibitors; hit rate 0.17% among 140,000; AID 1671194;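 further: potency means the concentration at half of the fitted maximal effect; plate controls were DMSO cells for no effect and cell-free wells for full effect; nearly all actives have a fitted effect of over 45% in size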
HEK293 viab = cell viability loss counter-screen; HEK-293-SNCA-luc viability, GF-AFC fluorescence, 24 h; Potency, µM (titrated, usually from 57.1 µM), for the others: at the top dose activity change, negative = cytotoxicity, actives largely listed as cytotoxic; AID 1671193; hit rate 0.12% among 150,000;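 further: potency means the concentration at half of the fitted maximal effect; 0% = DMSO-treated cells and -100% = medium-only wells without cells; nearly all actives have a fitted effect of over 30% in size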
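HEK-293-SNCA-luc cells (1500/well) plated 24 h, then exposed 24 h to a dilution series; GF-AFC added 30 min at 37C, fluorescence 405/540 nm; normalised to medium-only and DMSO wells, Hill fit.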
IP6K1 inh cnf = human IP6K1 inhibition, confirmatory. shares compounds with IP6K1 inhibitor. recombinant IP6K1 kinase, ADP-Glo luminescence, 2 h. Potency, µM (series often up to 49 µM), without a hit: at the top dose activity change, negative = inhibition, usual class: inhibitors. hit rate 13% among 1,200; further: potency means the concentration at half of the fitted maximal effect; on the % scale 0 is the no-effect control and ±100 the full control effect; nearly all actives have a fitted effect of over 65% in size
An asterisk follows results filed as active; i = inactive; ? = inconclusive; . = no result given; ! = not active in a repeat; [ ] = dose if it differs, or a comment. Sampled rows, rich in hits. Any-hit rate of the full collection: about 3%. Unless noted, the call rests on the fitted dose curve; in most records, active means well fitted curve in the direction sought with a large enough effect; inconclusive means small, poorly fitted or top-dose-only effect, or another doubt; inactive means no such curve, though single readings can be large; an effect the other way counts as inactive or inconclusive.

SMILES | IP6K1 inhibitor | KDM5B inh | SNCA expr inhib | HEK293 viab | IP6K1 inh cnf
CN1C(=O)NC(Cc2c[nH]c3c(Cl)cccc23)C1=O (stereo unspecified) | . | . | . | . | 23.3%
COc1ccccc1C(=O)Nc1ccnn1C1CCN(c2nccc(N)n2)CC1 | 10.6 | ? | 3.5% | -17.3% | .
O=C(Nc1ccc(N2CCOCC2)c(C(=O)O)c1)c1ccc(Br)cc1 | -33.4* | ? | 33.7% | 7.5% | ?
O=C(NCc1cc(F)cc(F)c1)c1nc(-c2ccc(F)cc2)c2ccccn12 | 24.7 | ? | 11.1% | 10.3% | .
COc1cccc(-c2nc3cc4c(cc3cc2CN2CCCOCC2)OCO4)c1OC | -34.7* | 28.2µM* | -0.9% | -7.9% | -18.9%
CO/N=C(/C(=O)N[C@@H]1C(=O)N2C(C(=O)OCOC(=O)C(C)(C)C)=C(C)CS[C@H]12)c1csc(N)n1 | 13.7 | . | -23.6%[25.6 µM] | -12.7%[23.9 µM] | .
CCOCCNC(=O)c1c(C)noc1-c1ccc(OC)cc1 | 14.3 | i | 3.9% | 1.6% | .
O=C(Nc1ccc(F)cc1)c1cnn2ncccc12 | 7.2 | ? | 117.9%[87.6 µM] | -7.8%[87.6 µM] | .
O=C(NCC(=O)N1CCC(Cc2ccccc2)CC1)c1ccc(-c2cccc(C(F)(F)F)c2)cc1 | 5.7 | . | -16.7% | 1.3%[12.5 µM] | .
OCC1CN(c2ncccn2)CC12CCN(Cc1cccc(Cl)c1F)CC2 (stereo unspecified) | -2.0 | ? | -9.3% | -5.4% | .
CCc1nnc(NC(=O)c2nc(S(=O)(=O)Cc3ccc(C)cc3)ncc2Cl)s1 | -33.1* | ? | ? | 28.2µM* | -10.2%
COc1ccc(-c2nc3ncccc3[nH]2)cc1 | -26.8*! | 31.6µM*! | -25.6%[87.6 µM] | -17.1%[87.6 µM] | ?
Cc1ccccc1CC(=O)N1CCC[C@H]1c1nc(-c2ccccc2)no1 | 0.0 | i | 13.3% | 0.5% | .
Cc1ccn2c(Nc3ccc4c(c3)OCCO4)c(-c3cccs3)nc2c1 | -27.0* | ? | 57.9% | -12.7% | -15.8%
Cc1cc(C(C)Nc2ccccc2C(=O)O)c2nc(N3CCOCC3)cc(=O)n2c1 (stereo unspecified) | 1.0 | . | . | -18.1% | -11.3%
COc1cccc(N2CCN(C(=O)CCSCc3ccccc3F)CC2)c1 | -29.0* | i | 44.5% | 2.6% | -13.0%
O=c1ncn(CC2CC2)c2ccc(-c3ccoc3)nc12 | -32.4* | 31.6µM* | 1.7%[87.6 µM] | -4.7%[87.6 µM] | -4.4%[92.2 µM]
Cc1oc2c(c(C)cc3oc(=O)c(CC(=O)NCCc4ccccc4F)c(C)c32)c1C | -27.3* | i | 17.0% | -0.7% | -11.9%
CCC[C@H]1CN(C(=O)c2ccccc2Cc2ccc(C)cc2)C[C@@H]1N | -25.9* | i | 10.8% | -2.4% | -6.3%
Cn1c(=O)c(=O)n(C)c2cc(N3CCOCC3)c(NS(=O)(=O)c3ccc(Cl)cc3)cc21 | -32.3* | ? | -20.7% | 0.8% | -4.3%
Cc1ccc(CN(Cc2ccco2)C(=O)c2oc3c(C)c(C)ccc3c2C)cc1 | -29.0* | ? | -6.1% | 0.6% | ?
CCN(CC)CCNC(=O)c1c(C)[nH]c(/C=C2\C(=O)Nc3ccc(Cl)cc32)c1C | . | . | . | . | 35.2%
COc1ccc2oc(=O)cc(CN3CCN(c4ccc(F)cc4)CC3)c2c1 | -25.2* | i | 3.5% | -7.7% | -21.0%
O=C1Nc2ccc(-c3ccccc3)cc2C(=O)N2CCN(C(=O)NC3CCCCC3)C[C@H]12 | 6.3 | i | -4.6%[87.6 µM] | 0.7%[87.6 µM] | .
Oc1ccc(/C=C/c2cc(O)cc(O)c2)cc1 | -59.8* | . | ? | -12.4% | 9.2µM*
SMILES | IP6K1 inhibitor | KDM5B inh | SNCA expr inhib | HEK293 viab | IP6K1 inh cnf
Cc1cc(C)c(NC(=O)Cn2c(=O)n(-c3ccc(F)cc3)c(=O)c3c(C)c(C(=O)N(C)C)sc32)c(C)c1 | -27.0* | i | 3.6% | 13.1% | -6.0%
CCc1cccc(NC(=O)C2CCN(S(=O)(=O)c3cccc(-c4noc(C)n4)c3)CC2)c1 | 46.2 | i | ? | 0.5% | .
Cc1nn(-c2ccccc2)c2c1C(C(C)C)N(C1CCN(C(=O)Cc3cccc(Cl)c3)C1)C2=O (stereo unspecified) | 3.4 | . | . | . | .
Cc1cn(C)c(CC(=O)N2CCN(c3cccc(Cl)c3)CC2)c1C(=O)O | -25.6* | i | 5.8% | 0.9% | -24.8%
COc1cccc(CN(Cc2ccco2)c2cnc(S(C)(=O)=O)nc2C(=O)Nc2cccc(Cl)c2C)c1 | -28.3* | i | -0.2% | -0.1% | 1.2%
Cc1cc(C)cc(-c2ccc(CN3CCCC(NC(=O)c4cccc(Cl)c4)C3)cc2)c1 (stereo unspecified) | 15.2 | . | -15.6% | 7.7%[12.5 µM] | .
O=C(NCc1ccccc1Cl)C1CCCN(Cc2cccc(-c3ccsc3)c2)C1 (stereo unspecified) | -1.6 | . | . | . | .
Cc1ccc(C2Cn3nnc(C(=O)N4CCC(C(=O)NC5CC5)CC4)c3CO2)cc1 (stereo unspecified) | 0.0 | i | 104.6% | 13.6% | .
CN(C)C(=O)c1cc(-c2ccc(C(F)(F)F)cc2)nc2c1cnn2C | 5.7 | . | . | . | .
COc1ccc(Nc2nc(-c3c(C)noc3C)cc3cc(CN(C)C)oc23)cn1 | 24.9 | ? | 11.2%[87.6 µM] | ? | .
COc1ccccc1C(=O)NC1CCN(Cc2cccc(-c3ccccc3OC)c2)CC1 | 2.3 | . | -29.7% | -18.7% | .
Cc1cc(N2CCOCC2)ccc1Nc1nc(NC2CCCCC2)c2[nH]cnc2n1 | -47.4* | . | . | -26.7% | 2.06µM*
O=C(c1ccc2cc[nH]c2c1)N1CCN(C(=O)c2nnn3c2COC(c2ccc(Cl)cc2)C3)CC1 (stereo unspecified) | -28.2* | ? | -8.1% | -25.3% | -8.8%
COc1ccc(N2CC(c3noc(-c4ccc(OC)cc4OC)n3)CC2=O)cc1 (stereo unspecified) | -7.0 | i | 5.6% | -0.6% | .
Cc1cccc(Cc2c(C)nc3nc(SCC(=O)NCc4ccc(F)cc4)nn3c2C)c1 | -36.9* | ? | -13.4% | -8.7% | ?
COc1ccc(-c2cnc3[nH]cc(CC(=O)Nc4ccncc4)c3c2)cc1 | -39.2* | ? | -10.5%[87.6 µM] | -10.3%[87.6 µM] | ?
NC[C@H](O)c1ccc(O)c(O)c1 | -70.1* | . | 8.8% | 4.7% | -18.9%
CC1(NC(=O)C2CC2)CN(c2ccc(Oc3ccccc3)cc2)C1 | -3.5 | i | -17.2%[87.6 µM] | -9.7%[87.6 µM] | .
O=C(Nc1ccc(N2CCC(N3CCCCC3)CC2)c(C(=O)O)c1)c1ccc(Br)cc1 | -28.9* | ? | 42.0% | 9.0% | ?
COc1ccc(C2Cn3nnc(-c4noc(-c5ccccc5OC)n4)c3CO2)cc1 (stereo unspecified) | -3.3 | ? | -30.1% | 21.3% | .
COc1ccc(-c2cc(C(=O)NCc3c(C)cc(C)[nH]c3=O)c3c(c2)N(C(C)C)CCO3)cc1OC | -26.7* | 35.5µM* | ? | -13.9% | ?
COc1ccc(F)cc1-c1ccc(CN2CCC(NC(=O)c3ccccc3F)C2)cc1 (stereo unspecified) | -1.3 | . | . | . | .
COc1ccccc1N1CCN(C(=O)C(OC)c2ccccc2)CC1=O (stereo unspecified) | -25.7* | i | ? | -1.3% | -16.4%
CN(C)C[C@@H]1CN(C)C[C@H]1NC(=O)c1ccc(Br)cc1 | -8.0 | i | 41.2% | 0.1% | .

High-throughput results deposited in PubChem by National Center for Advancing Translational Sciences (NCATS).
